Molecules are shown by their SMILES. Inconclusive results are not listed. Active and inactive are the calls of the source. The call rests on the fitted dose curve.
On the % scale 0 is the no-effect control and ±100 the full control effect; potency means the concentration at half of the fitted maximal effect.

A short description of the assay: qHTS assay to identify small molecule agonists of H2AX - cell viability counter screen (AID 1224847). Further: nearly all actives have a fitted effect of over 30% in size. On activity change, negative = cytotoxicity: top concentration of the series differs between compounds. Particulars: CHO-K1 viability, CellTiter-Glo luminescence, 3 h; series mostly up to 154 µM; activity change, negative = cytotoxicity: at the top concentration. From the text: National Center for Advancing Translational Sciences [NCATS]
NIH Chemical Genomics Center [NCGC]
U.S. Environmental Protection Agency [EPA]
National Institutes of Environmental Health Sciences [NIEHS]
National Toxicology Program [NTP]
U.S. Food and Drug Administration [FDA]
HTRF phospho-H2AX (Ser139) assay (Cisbio Bioassays, US) enables the quantitative detection of the histone variant H2AX when phosphorylated on serine 139. When double-stranded DNA breaks, either by ionizing radiation or endogenous physiological processes, H2AX becomes phosphorylated at Ser139. This phospho-Ser139 serves as a sensitive biomarker for the detection of such breaks, localizing the site of DNA repair. So, HTRF phospho-H2AX Ser139 is a pertinent assay to study genome stability, the cell cycle, DNA repair, and it serves as a biomarker for cancer, and to understand aging. Wild type CHO-K1 cells were used to identify the inducers of Phospho-H2AX Ser 139 from the Tox21 compound collections. Also cytotoxicity of the Tox21 10K compound library against the CHO-K1 cell line was tested by measuring the cell viability using CellTiter-Glo assay (Promega, Madison, WI).
Tox21 Assay Protocol Summary:
The CHO-K1 cells suspended in culture medium containing 10% FBS were dispensed at 1000 cells/ 3 ul/well in 1536-well white wall/solid bottom plates (Greiner Bio-One North America, NC) using a Multidrop Combi (Thermo Fisher Scientific Inc., Waltham, MA). After the assay plates were incubated at 37C overnight, 23 nl of compounds at 15 concentrations (from 5-48 columns) or positive control (from 1 to 4 columns) were transferred to the assay plates using a Pintool station (Wako, San Diego, CA) into each well resulting in a final DMSO concentration of 0.76%. After 3hr incubation at 37C, 3 uL/well CellTiter-Glo luminescent cell viability reagent (Promega Corporation, Madison, WI) was added using a Flying Reagent Dispenser (FRD) (Aurora Discovery, CA). After incubation at room temperature for 30 min, the luminescence intensity was read using a ViewLux plate reader (PerkinElmer, Waltham, MA).
On the technique in general: qHTS replaces the single test concentration by a dilution series.
With `CC(C)COC(=O)c1ccc(O)cc1`, the “activity change, negative = cytotoxicity” value was -2.14% (inactive).

For `CCN(CC)CC(=O)Nc1c(C)cccc1C(=O)OC`, the “activity change, negative = cytotoxicity” value was -3.69% [at 70.9 µM] (inactive).

Take `C[C@H](CS)C(=O)N1CCC[C@H]1C(=O)O`: the “activity change, negative = cytotoxicity” value is 1.03% [at 70.9 µM] (inactive).

Consider `COC(=O)c1sccc1S(N)(=O)=O`, for which the “activity change, negative = cytotoxicity” value was 0.304% (inactive).

As for `COc1cc(C(C)=O)ccc1OCCCN1CCC(c2noc3cc(F)ccc23)CC1`, the “activity change, negative = cytotoxicity” value is -12.4% [at 70.9 µM] (inactive).

Consider `C/C(C=O)=C\c1ccccc1`, for which the “activity change, negative = cytotoxicity” value was -3.08% (inactive).

Turning to `CC(C)(C)C1(CCc2ccc(Cl)cc2)CO1` (stereo not given), the “activity change, negative = cytotoxicity” value is -10.1% (inactive).

For `COc1ccc(CCN(C)CCCN2CCc3cc(OC)c(OC)cc3CC2=O)cc1OC`, the “activity change, negative = cytotoxicity” value was 0.74% [at 70.9 µM] (inactive).

`Cc1c[nH]c2ccccc12`: the “activity change, negative = cytotoxicity” value is 1.41% [at 70.9 µM] (inactive).

On to `O=C1CC[C@@H](C(=O)O)N1`, for which the “activity change, negative = cytotoxicity” value was -2.69% [at 70.9 µM] (inactive).

On to `CC(C)COC(=O)COc1cc(Cl)c(Cl)cc1Cl`, for which the “activity change, negative = cytotoxicity” value is 1.3% (inactive).

With `CCCCCCC(O)CCOC(C)=O` (stereo not given), the “activity change, negative = cytotoxicity” value is 2.49% [at 401 µM] (inactive).

On to `CCCCCCC(CO)CCCC` (stereo not given), for which the “activity change, negative = cytotoxicity” value was 0.913% (inactive).

As for `C[C@@H]1[C@H](O)[C@@H](C)/C=C/C=C\C=C\C=C\C=C\C=C\C=C\[C@H](O[C@@H]2O[C@H](C)[C@@H](O)[C@H](N)[C@@H]2O)C[C@@H]2O[C@](O)(C[C@@H](O)C[C@@H](O)[C@H](O)CC[C@@H](O)C[C@@H](O)CC(=O)O[C@H]1C)C[C@H](O)[C@H]2C(=O)O` (stereo in doubt), the “activity change, negative = cytotoxicity” value was -8.18% (inactive).

Take `CCC(=O)OCc1ccc(OC)cc1`: the “activity change, negative = cytotoxicity” value is 2.97% (inactive).

Consider `CSCC[C@H](NC(=O)[C@H](Cc1c[nH]c2ccccc12)NC(=O)CCNC(=O)OC(C)(C)C)C(=O)N[C@@H](CC(=O)O)C(=O)N[C@@H](Cc1ccccc1)C(N)=O`, for which the “activity change, negative = cytotoxicity” value was 5.78% [at 70.9 µM] (inactive).

As to `CC1CCCC(=O)C1=O` (stereo not given), the “activity change, negative = cytotoxicity” value was 1.94% (inactive).

With `CC(=O)OC(C)C[N+](C)(C)C` (stereo not given), the “activity change, negative = cytotoxicity” value was -1.79% [at 70.9 µM] (inactive).

For the compound `CCCCCCCCCCCSCC(=O)O`, the “activity change, negative = cytotoxicity” value is -4.08% (inactive).

Consider `O=C1OC[C@H](Cc2cccc(O)c2)[C@H]1Cc1cccc(O)c1`, for which the “activity change, negative = cytotoxicity” value was -0.101% [at 70.9 µM] (inactive).

With `Cc1ccc(N(CCO)CCO)cc1`, the “activity change, negative = cytotoxicity” value is 0.293% (inactive).

With `COc1cc(NS(=O)(=O)c2ccc(N)cc2)nc(C)n1`, the “activity change, negative = cytotoxicity” value is 7.25% [at 70.9 µM] (inactive).

With `CCO[Si](C)(CCCOCC1CO1)OCC` (stereo not given), the “activity change, negative = cytotoxicity” value is 2.05% (inactive).

`Nc1ccc(F)cc1`: the “activity change, negative = cytotoxicity” value was 0.46% (inactive).

`OCC(CO)n1cnc(-c2ccc(F)cc2)c1-c1ccnc(Oc2ccccc2)n1`: the “activity change, negative = cytotoxicity” value is -6.95% (inactive).

In the case of `CCCCCCCCCCCC(=O)OCC(O)CO` (stereo not given), the “activity change, negative = cytotoxicity” value is -4.56% (inactive).

For the compound `Nc1ccc(NC(=O)c2ccc(N)cc2)cc1`, the “activity change, negative = cytotoxicity” value was -1.34% (inactive).

Take `CCCCCCCC(=O)OCCCCCC`: the “activity change, negative = cytotoxicity” value is 1.05% (inactive).

With `CCC(Cl)CC(Cl)C(Cl)C(Cl)C(Cl)C(C)Cl` (stereo not given), the activity change, negative = cytotoxicity is -5.22% [at 31.6 µM] (inactive).

Take `CCCCCc1ccco1`: the “activity change, negative = cytotoxicity” value is -1.54% [at 70.9 µM] (inactive).

As for `Cc1cccc(C)c1NC(=O)c1cc(S(N)(=O)=O)c(Cl)cc1O`, the “activity change, negative = cytotoxicity” value is 1.65% [at 70.9 µM] (inactive).

In the case of `CC(C)OC(=O)c1ccccc1C(=O)OC(C)C`, the “activity change, negative = cytotoxicity” value is -3.07% (inactive).

As to `Cc1cn([C@H]2C[C@H](F)[C@@H](CO)O2)c(=O)[nH]c1=O`, the “activity change, negative = cytotoxicity” value is 1.92% [at 70.9 µM] (inactive).

Consider `BrC(Br)C(Br)Br`, for which the “activity change, negative = cytotoxicity” value was -3.46% (inactive).

Consider `CN1C(CSCC(F)(F)F)Nc2cc(Cl)c(S(N)(=O)=O)cc2S1(=O)=O` (stereo not given), for which the “activity change, negative = cytotoxicity” value was 2.44% [at 70.9 µM] (inactive).

As to `O=c1[nH]c2cc(C(F)(F)F)c(N3CCOCC3)cc2n(CP(=O)(O)O)c1=O`, the “activity change, negative = cytotoxicity” value is -1.48% [at 70.9 µM] (inactive).

`O=C(O)CCC(=O)OC[C@@H](NC(=O)C(Cl)Cl)[C@H](O)c1ccc([N+](=O)[O-])cc1`: the “activity change, negative = cytotoxicity” value is 0.204% [at 70.9 µM] (inactive).

On to `Cc1ccc(N(CC2=NCCN2)c2cccc(O)c2)cc1`, for which the “activity change, negative = cytotoxicity” value was -1.21% [at 70.9 µM] (inactive).

With `CCN(CC)c1ccc(C(=C2C=CC(=[N+](CC)CC)C=C2)c2ccc(S(=O)(=O)O)cc2S(=O)(=O)[O-])cc1`, the Potency is 12.7 µM (active).

Take `CC(C)(C(=O)c1cccnc1)c1cccnc1`: the “activity change, negative = cytotoxicity” value was 2.96% [at 70.9 µM] (inactive).

Source of the values: PubChem BioAssay (Tox21).
